# Test results as given in article PMC4336329 (PLoS ONE, 2015).
# About 14,000 (4.5%) of roughly 310,000 compounds showed an effect of 50% or more. Effects have a minus sign here. This is one part of a sample in which strong results are shown more often than they occur.
# Target: human ether-à-go-go-related gene (hERG) potassium channel (human, UniProt Q12809)
# Experiment: primary screen, population patch clamp on CHO cells stably expressing hERG; higher = less effect of the substance
# 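Also: peak tail current of the secondary pulse compared with the same well before compound.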
# Chain of human ether-à-go-go-related gene (hERG) potassium channel (Q12809 whole entry, looked up): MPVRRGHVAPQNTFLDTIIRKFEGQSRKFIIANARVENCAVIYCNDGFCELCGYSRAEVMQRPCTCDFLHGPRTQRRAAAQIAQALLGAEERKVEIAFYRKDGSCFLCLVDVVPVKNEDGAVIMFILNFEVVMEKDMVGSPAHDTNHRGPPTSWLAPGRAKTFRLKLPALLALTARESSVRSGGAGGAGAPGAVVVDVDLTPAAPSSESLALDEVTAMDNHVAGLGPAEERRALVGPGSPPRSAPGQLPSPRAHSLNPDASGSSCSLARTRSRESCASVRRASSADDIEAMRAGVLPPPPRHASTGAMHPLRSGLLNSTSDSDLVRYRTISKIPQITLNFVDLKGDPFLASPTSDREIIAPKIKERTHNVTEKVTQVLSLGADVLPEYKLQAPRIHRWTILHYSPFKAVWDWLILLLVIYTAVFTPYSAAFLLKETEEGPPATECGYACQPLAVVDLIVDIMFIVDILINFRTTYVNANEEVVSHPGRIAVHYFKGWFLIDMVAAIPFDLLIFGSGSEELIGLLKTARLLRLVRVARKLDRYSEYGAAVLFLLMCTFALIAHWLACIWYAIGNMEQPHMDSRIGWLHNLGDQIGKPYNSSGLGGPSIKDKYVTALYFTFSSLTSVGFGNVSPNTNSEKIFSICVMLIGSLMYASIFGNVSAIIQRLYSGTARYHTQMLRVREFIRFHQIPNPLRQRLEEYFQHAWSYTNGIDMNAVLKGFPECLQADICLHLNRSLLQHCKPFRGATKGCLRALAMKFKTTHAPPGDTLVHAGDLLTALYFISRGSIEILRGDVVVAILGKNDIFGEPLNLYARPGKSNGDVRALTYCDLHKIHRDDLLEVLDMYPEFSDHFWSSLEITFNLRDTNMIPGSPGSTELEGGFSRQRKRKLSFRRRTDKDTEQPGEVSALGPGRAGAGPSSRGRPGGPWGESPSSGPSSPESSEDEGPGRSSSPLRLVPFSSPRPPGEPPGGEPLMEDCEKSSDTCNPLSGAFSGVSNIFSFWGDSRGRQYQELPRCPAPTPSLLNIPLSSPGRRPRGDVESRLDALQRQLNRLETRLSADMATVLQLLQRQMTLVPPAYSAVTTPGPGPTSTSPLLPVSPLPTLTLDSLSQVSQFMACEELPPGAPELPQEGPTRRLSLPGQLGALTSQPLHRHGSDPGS
row,Compound,"hERG current change (%, negative = inhibition) at 10uM [%]"
1,CNS(=O)(=O)c1ccc(OC)c(-c2nnc3c4ccccc4c(C)nn23)c1.Cl,7.8
2,O=C(NCC1CCCN(C(=O)c2cccnc2)C1)c1ccc(-c2ccccc2)cc1 (stereo not shown),-26.8
3,Cc1cccc(-n2cc(CN3CCN(Cc4nccn4C)CC3)c(-c3cccc(F)c3)n2)c1,2.98
4,CCCNCc1cc(OCC)c(OCC(=O)Nc2ccccc2)cc1Br,-24.7
5,Cc1ccc(Oc2ccccc2/C=C2\SC(=O)N(C)C2=O)cc1,4.1
6,CCN1CCN(C2=C(NS(=O)(=O)c3ccc(Br)cc3)C(=O)c3ccccc3C2=O)CC1,-61.5
7,COc1ccc(N2CCN(C(=O)COC(=O)CCOc3ccccc3C)CC2)cc1,-62.5
8,CCN(CC(=O)NC(=O)NCc1ccccc1)Cc1nc2ccccc2c(=O)[nH]1,-12.9
9,O=C1NC(=O)C(=Cc2ccc3c(c2)OCO3)C(=O)N1,15.3
10,CC(C)C(=O)N1CCN(c2nc(-c3ccc(Cl)cc3)cs2)CC1,-82.5
11,O=C(CCSc1ccccc1)N1CCCC1,10.9
12,O=C1C=CC(=O)N1c1ccc(I)cc1Cl,18.9
13,Cc1nonc1NC(=O)CSc1nnc(-c2ccoc2C)n1CC(C)C,-17.1
14,CC(C)C(=O)N1CCC(n2nccc2NC(=O)CCc2ccccc2)CC1,18.7
15,Cc1ccc(S(=O)(=O)NCC(=O)N(CC(=O)NCc2ccco2)Cc2ccccc2)cc1,-10.2
16,CN1CCN(CCN2CCn3c2nc2ccccc23)CC1.Cl,-7.38

row,Compound,"hERG current change (%, negative = inhibition) at 10uM [%]"
1,CSc1ccccc1OCc1cc(C(=O)N(C)C(C)c2ccccn2)no1 (stereo not shown),-10.6
2,CCOC(=O)c1[nH]c(C)c(C(=O)OCC(=O)N(CC)C2CCS(=O)(=O)C2)c1C (stereo not shown),-8.58
3,O=C(C1CC1)N1CCN(c2ccc(O)cc2)CC1,-17.3
4,COCCOC(=O)/C(C#N)=C/c1cn(Cc2ccccc2)nc1-c1cccnc1,-67.1
5,COc1ccc(C(=O)NC(C)c2nnc(SCC(=O)NC3CCCC3)n2C)cc1 (stereo not shown),4.98
6,CCCC(=O)Nc1ccc(NC(=O)c2ccccn2)cn1,-8.57
7,O=c1c2cccc3c2c(nn1CN1CCOCC1)-c1ccccc1-3,-11.5
8,C#CCOCCOCCOCCNc1nc(N2CCN(C(=O)[C@H]([C@@H](C)CC)n3cc([C@@H](N)CO)nn3)CC2)nc(N2CCN(C(=O)[C@H](CCCCN)n3cc([C@@H](N)CC(C)C)nn3)CC2)n1.Cl,-0.687
9,COc1ccc(/C=C(\NC(=O)c2ccco2)C(=O)N2CCOCC2)cc1,0.365
10,CCOC(=O)N1CCN(CC(=O)Nc2ccc(OC)cc2)CC1,-15.2
11,O=S(=O)(NC1CCCCCC1)c1cccc2cccnc12,5.29
12,COCCCNC(=O)c1ccc(OC)c(OC2CCN(C(C)C)CC2)c1,10.3
13,Cn1c(=O)c(=O)n(C)c2cc(N3CCCCC3)c(NS(=O)(=O)c3ccc([N+](=O)[O-])cc3)cc21,-50.6
14,Cc1ccc(S(=O)(=O)N(CC(=O)NCC2CCCO2)Cc2cccc(C)c2)cc1 (stereo not shown),-60.5
15,COC(=O)[C@@]12CCCN1[C@H](c1ccc(-c3ccccc3)cc1)[C@@H]1C(=O)N(C)C(=O)[C@@H]12.O=C(O)C(F)(F)F,-6.67
